# Screening data: PubChem BioAssay, National Center for Advancing Translational Sciences (NCATS)
# LDHA inh = qHTS assay for inhibitors of human lactate dehydrogenase | purified LDHA, NADH/diaphorase-resazurin fluorescence; active compounds read low | activity change, % (values are at about 110 or 230 µM) | 480,000 compounds, 0.15% hits; in the data active = activity change below about -30%; inconclusive = mostly about -25% to -30%;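 also: plate controls were DMSO wells for no effect and wells without enzyme for full effect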
#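 Remaining NADH was detected by diaphorase (0.133 mg/mL) converting 37 µM resazurin to fluorescent resorufin, read at 0 and 20 minutes. The preceding 5-minute room-temperature reaction used 2 nM LDHA, 0.2 mM sodium pyruvate and 0.06 mM NADH at pH 7.4.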
# IDH1 R132H inh = qHTS for Inhibitors of mutant isocitrate dehydrogenase 1 (IDH1): qHTS; Isocitrate dehydrogenase [NADP] cytoplasmic (Homo sapiens), O75874; IDH1-R132H enzyme, NADPH consumption, diaphorase/resazurin fluorescence; Potency, µM (titrated, usually from 76.6 µM), inactives show top-dose activity change, negative = inhibition, actives largely listed as inhibitors; 390,000 compounds, 0.093% hits; AID 602179, 2012; also: potency is read from the fitted curve at half-maximal effect; % is scaled to controls: 0 for no effect and ±100 for the full control effect; nearly all actives have a fitted effect of over 65% in size
# Target sequence (O75874 whole entry R132H, stated change not applied): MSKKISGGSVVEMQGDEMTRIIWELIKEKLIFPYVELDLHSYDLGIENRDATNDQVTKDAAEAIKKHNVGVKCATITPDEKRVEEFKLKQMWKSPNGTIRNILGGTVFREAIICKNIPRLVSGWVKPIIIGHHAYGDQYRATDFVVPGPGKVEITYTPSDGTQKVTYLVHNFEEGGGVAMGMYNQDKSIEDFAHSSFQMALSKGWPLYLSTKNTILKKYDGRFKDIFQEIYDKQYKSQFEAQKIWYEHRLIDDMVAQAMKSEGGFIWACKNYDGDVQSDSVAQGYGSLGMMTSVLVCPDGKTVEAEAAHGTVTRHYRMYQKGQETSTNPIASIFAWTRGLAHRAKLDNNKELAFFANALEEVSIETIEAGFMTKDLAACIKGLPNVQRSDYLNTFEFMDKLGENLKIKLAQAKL
#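 IDH1-R132H (0.5 ug/mL dispensed) in pH 7.5 Tris buffer was preincubated 30 min with compound, then given a substrate mix of 0.016 mM NADPH and 2 mM alpha-KG for 80 min at room temperature; remaining NADPH was read by diaphorase/resazurin fluorescence.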
# GLP1R ag = qHTS of GLP-1 Receptor Agonists | HEK293 GLP-1R CRE-luciferase, luminescence, 4-6 h; cells express a hypersensitive GLP-1R form | Potency, µM (series often up to 45.6 µM), without a hit: at the top dose activation, most hits filed as activators | 380,000 compounds, 0.007% hits | AID 624172, 2012; also: potency is read from the fitted curve at half-maximal effect; % of control where 0% means no effect
# PTHR1 agonist = qHTS for PTHR1 Agonists: Primary Screen. 410,000 compounds, 0.075% hits. Potency, µM (titrated, usually from 115 µM), for the others: at the highest dose activation, most hits filed as activators. Parathyroid hormone/parathyroid hormone-related peptide receptor (Homo sapiens), Q03431. HEK293 GP2 PTHR1 cells, GloSensor cAMP luminescence, 1 h; also: potency is read from the fitted curve at half-maximal effect; nearly all actives have a fitted effect of over 55% in size
#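 HEK-293-derived GP2 cells expressing PTHR1 and a GloSensor cAMP reporter, 3,000/well, plated overnight, given luciferin plus IBMX (each 0.5 mM as added) for 1 h at 37 °C, then compound for 1 h at 37 °C. Luminescence was read after 15 min at room temperature.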
# GLP1R cytotox = qHTS of GLP-1 Receptor Inverse Agonists: Cytotox Screen; HEK293 cAMP-luciferase reporter cells, luminescence, 24 h; AID 624418, 2012; Potency, µM (series often up to 38.3 µM), for inactives: top-dose activity change, negative = inhibition, usual class: inhibitors; 410,000 compounds, 0.13% hits;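 also: loss of luciferase light is scored as toxicity; potency is read from the fitted curve at half-maximal effect; % is scaled to controls: 0 for no effect and ±100 for the full control effect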
#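 1536-well qHTS counterscreen of the MLSMR; 200 cells/uL, 12 h pre-incubation, 23 nL cpd, 24 h at 37 deg C 5% CO2, luciferase detection reagent, 12 min RT, luminescence. Inhibition = undesired.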
# GLP1R inv ag = qHTS of GLP-1 Receptor Inverse Agonists (Inhibition Mode); Glucagon-like peptide 1 receptor (Homo sapiens), P43220; HEK293 GLP-1R CRE-luciferase, luminescence, 24 h; GLP-1R form is constitutively active; Potency, µM (highest dose often 38.3 µM), for inactives: at the highest dose activity change, negative = inhibition, most hits filed as inhibitors; 410,000 compounds, 1.6% hits; AID 624417, 2012; also: potency is read from the fitted curve at half-maximal effect; % is scaled to controls: 0 for no effect and ±100 for the full control effect; nearly all actives have a fitted effect of over 55% in size
#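 HEK293 cells stably co-expressing a cAMP-responsive luciferase reporter and constitutively active GLP-1R were seeded, incubated 12 h, then exposed to compounds for 24 h at 37 C. Luminescence was read 12 min after detection reagent; inverse agonists lower signal.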
# * = called active by the depositor; i = inactive; ? = inconclusive; / = no result shown; ! = not confirmed by another sample; [ ] = another dose, or the depositor's remark. In the library only some 1.7% were active in any assay of this set; here they are far more common. Unless noted, calls follow the shape of the dose curve; as a rule, active = well fitted curve in the direction sought with a large enough effect; inconclusive = small, poorly fitted or top-dose-only effect, or another doubt; inactive = no such curve, though single readings can be large; an effect the other way counts as inactive or inconclusive.
SMILES,LDHA inh,IDH1 R132H inh,GLP1R ag,PTHR1 agonist,GLP1R cytotox,GLP1R inv ag
CCCc1c(C)nc2ncnn2c1Nc1ccccc1,6,/,/,/,/,/
CNCCCC1c2ccccc2C=Cc2ccccc21,-10,-9%,5%,-1%,-6%,?
CC(=O)Oc1ccc(Cl)cc1CN(C(C)=O)C1CCCCC1,-2,5%,6%,i,-8%,8.9µM*
CC(/C=C/c1ccccc1)=N\NC(=S)NC(C)C,-8,-4%,-9%,-2%,?,?
O=C(NCCCN1CCOCC1)c1ccc(Sc2ccccc2Cl)c([N+](=O)[O-])c1,-2,-1%,0%,i,-11%,3.5µM*
O=C(N=Nc1c(O)[nH]c2ccccc12)Nc1ccccc1,1,6%,0%,-6%,-19%,-2%
CN(C)c1ccc(C=c2c3ccccc3n3c2c2ccccc2[n+]3C)cc1,28,46µM*,-4%,-22%,?,?
CCCNC(=O)CSc1nnc(-c2cccnc2)o1,7,/,/,/,/,/
CCCCn1nc(C(=O)Nc2ccc3nc(C)sc3c2)c2ccccc2c1=O,10,/,/,/,/,/
COc1ccc(Cl)cc1NC(=O)CN1CCc2ccccc21,0,8%,15%,-20%,0%,10µM*
COCCn1c(C)cc(C(=O)CSc2nnc(CN3CCCC3)n2-c2ccccc2)c1C,8,/,/,/,/,/
CCCC(c1nnnn1Cc1ccccc1)N1CCN(c2ccccc2OC)CC1 (stereo unspecified),1,1%,5%,25%[57.5 µM],-19%,?
CCN1C(=O)c2ccccc2Sc2ccc(C(=O)NCCCN3CCCCC3)cc21,-2,-10%,-4%,i,-24%,13µM*
O=C(O)c1csc(-n2nc(-c3ccccc3)cc2C(F)(F)F)n1,-87*,-3%,-3%,-53%,-2%,9%
Cc1cccc(NC(=O)C2CCN(S(=O)(=O)c3cccs3)CC2)c1,-4,2%,-13%,-11%,-14%,-5%
Cc1ccc(-c2nnc(N3CCN(C(=O)COc4ccccc4)CC3)c3ccccc23)cc1,-8,-3%,-10%,-14%[57.5 µM],?,-11%
COc1cccc2cc(S(=O)(=O)c3ccc(Cl)cc3)c(=O)oc12,22,/,/,/,/,/
COc1ccc(C(=O)c2c3ccccc3[n+]([O-])n2Cc2ccc(C(N)=O)cc2)cc1,15,-11%,7%,2%,-36%,27%
Cc1cc2ncn(-c3ncnc4sc(C)c(C)c34)c2cc1C,-1,1%,5%,-3%[57.5 µM],-2%,7.1µM*
CCN1CCN(CCOCCOc2ccccc2)CC1,-30*,-13%,-2%,-22%,1%,-9%
Cc1cc(C)c2c(CCCC(=O)O)c(-c3ccccn3)[nH]c2c1,-10,/,/,/,/,/
CCOc1ccc(C2C(C(=O)c3sc(C)nc3C)=C(O)C(=O)N2CCN2CCOCC2)cc1 (stereo unspecified),9,/,/,/,/,/
CSc1ccccc1C(=O)N(C)C(c1ccccc1)c1ccccc1,-1,3%,5%,-25%,-3%,8.9µM*
O=C(Nc1cc2ccccc2oc1=O)c1ccccc1,-2,0%,-3%,-26%,1%,7.9µM*
Cc1ccc(NC(=O)CC2Nc3ccccc3NC2=O)cc1Cl (stereo unspecified),-5,0%,-23%,-15%[57.5 µM],-4%,10µM*
SMILES,LDHA inh,IDH1 R132H inh,GLP1R ag,PTHR1 agonist,GLP1R cytotox,GLP1R inv ag
CC(O)CNc1nc2ccccc2n1-c1ncnc2sc3c(c12)CCC3 (stereo unspecified),-4,1%,0%,-20%,?,10µM*
c1ccc(OCCOCCN2CCOCC2)cc1,-3,1%,-3%,i,40%,2%
O=C(c1cccc2ccccc12)N(Cc1ccc2[nH]ccc2c1)C1CC1,0,/,/,/,/,/
S=C(Nc1ccccc1)Nc1ccc(Br)cn1,-9,5%,6%,-8%,3.5µM*,?
COc1ccc(S(=O)Cc2ccc(C(=O)N3CCN(c4cccc(C)c4C)CC3)o2)cc1 (stereo unspecified),-1,-1%,-5%,-9%,2%,7.1µM*!
Oc1c(CN2CCOCC2)cc(-c2ccccc2)cc1CN1CCOCC1,0,-2%,6%,-13%[57.5 µM],-9%,-11%
Cc1cccc(NC(=S)NNC(=O)c2ccc(Br)cc2)c1,4,/,/,/,/,/
CC(C)c1ccccc1NC(=O)c1cccc(NC(=O)c2ccccc2)c1,-1,3%,1%,i,-13%,10µM*
COc1ccc(NC(=O)C(C)n2nc(-c3ccc(C)cc3)c3c(c2=O)CCCC3)cc1 (stereo unspecified),-14,/,/,/,/,/
CCN(CC)CCNCC(O)(c1ccc(Cl)cc1)c1ccc(Cl)cc1,-4,3%,1%,i,2%,8.9µM*
CC(C)CC1NC(=S)N(Cc2ccccc2)C1=O (stereo unspecified),-2,-18%,-2%,-51%,-22%,2.8µM*
COC(=O)c1ccoc1COC(=O)c1ccc(C#N)cc1,-2,/,/,/,/,/
CCOc1cc(/C=N/Nc2cc(C)nc(-n3nc(C)cc3C)n2)ccc1O,1,1%,-1%,i,?,-24%
CC(=O)Nc1ccc(/C(C)=N/Nc2nc(Nc3cccc4ccccc34)nc(N3CCOCC3)n2)cc1,6,0%,1%,i,-21%,2.8µM*
O=C(CSc1nc2ccccc2s1)c1ccc2c(c1)OCCCO2,5,/,/,/,/,/
COc1ccc(-c2coc3c(C(=O)NCc4ccco4)cccc23)c(C)c1,-9,/,-2%,-44%,-7%,4.5µM*
CN(Cc1ccc(C(N)=O)cc1)C(=O)c1cc(=O)[nH]c2ccccc12,-4,/,/,/,/,/
